Measurements published in the supplement of paper PMC12819154, “High-throughput peptide-centric local stability assay extends protein–ligand identification to membrane proteins, tissues and bacteria” (Nature Structural & Molecular Biology, 2025).

compound: CN[C@@H]1C[C@H]2O[C@@](C)([C@@H]1OC)n1c3ccccc3c3c4c(c5c6ccccc6n2c5c31)C(=O)NC4 [staurosporine]; assay: log2 fold change of tryptic peptide abundance, ligand vs vehicle (limited proteolysis) (log2 ratio); higher = more trypsin-susceptible (destabilized); conditions: ligand concentration: 20 uM; sample: mouse liver crude lysate; replicate design: treated separately

Sequence of UniProt O35488 (O35488 whole entry): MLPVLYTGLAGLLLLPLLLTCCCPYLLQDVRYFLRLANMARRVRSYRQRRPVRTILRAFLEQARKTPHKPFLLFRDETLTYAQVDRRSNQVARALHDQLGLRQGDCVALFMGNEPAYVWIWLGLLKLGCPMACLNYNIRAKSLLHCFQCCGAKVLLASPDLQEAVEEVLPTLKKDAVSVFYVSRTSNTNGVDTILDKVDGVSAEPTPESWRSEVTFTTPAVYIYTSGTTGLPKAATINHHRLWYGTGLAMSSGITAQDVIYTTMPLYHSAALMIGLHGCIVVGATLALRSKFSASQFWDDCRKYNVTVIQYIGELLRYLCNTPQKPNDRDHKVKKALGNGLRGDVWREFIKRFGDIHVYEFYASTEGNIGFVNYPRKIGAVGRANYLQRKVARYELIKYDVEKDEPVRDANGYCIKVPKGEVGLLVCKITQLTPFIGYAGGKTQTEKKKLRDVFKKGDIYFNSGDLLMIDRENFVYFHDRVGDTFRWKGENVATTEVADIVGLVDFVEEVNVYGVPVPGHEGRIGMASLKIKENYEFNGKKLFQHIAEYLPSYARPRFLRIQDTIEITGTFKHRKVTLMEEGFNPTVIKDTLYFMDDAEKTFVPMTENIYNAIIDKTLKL
Sequence of UniProt Q925I1 (Q925I1 whole entry): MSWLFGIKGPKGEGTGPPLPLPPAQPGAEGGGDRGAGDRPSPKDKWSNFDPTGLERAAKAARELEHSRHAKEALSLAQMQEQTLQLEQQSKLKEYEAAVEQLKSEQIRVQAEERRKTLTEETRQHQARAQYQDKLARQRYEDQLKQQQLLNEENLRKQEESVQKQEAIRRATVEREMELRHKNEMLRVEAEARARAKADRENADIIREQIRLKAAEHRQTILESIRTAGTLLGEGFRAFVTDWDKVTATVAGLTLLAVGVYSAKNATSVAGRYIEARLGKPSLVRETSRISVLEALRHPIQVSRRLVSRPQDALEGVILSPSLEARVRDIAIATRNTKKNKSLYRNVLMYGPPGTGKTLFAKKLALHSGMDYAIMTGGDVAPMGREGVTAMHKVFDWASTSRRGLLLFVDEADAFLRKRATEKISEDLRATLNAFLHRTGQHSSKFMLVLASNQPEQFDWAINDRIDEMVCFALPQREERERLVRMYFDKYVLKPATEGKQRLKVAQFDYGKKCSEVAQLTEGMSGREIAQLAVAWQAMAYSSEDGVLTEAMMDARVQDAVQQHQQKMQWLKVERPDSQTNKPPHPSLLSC
Sequence of UniProt P18654 (P18654 whole entry): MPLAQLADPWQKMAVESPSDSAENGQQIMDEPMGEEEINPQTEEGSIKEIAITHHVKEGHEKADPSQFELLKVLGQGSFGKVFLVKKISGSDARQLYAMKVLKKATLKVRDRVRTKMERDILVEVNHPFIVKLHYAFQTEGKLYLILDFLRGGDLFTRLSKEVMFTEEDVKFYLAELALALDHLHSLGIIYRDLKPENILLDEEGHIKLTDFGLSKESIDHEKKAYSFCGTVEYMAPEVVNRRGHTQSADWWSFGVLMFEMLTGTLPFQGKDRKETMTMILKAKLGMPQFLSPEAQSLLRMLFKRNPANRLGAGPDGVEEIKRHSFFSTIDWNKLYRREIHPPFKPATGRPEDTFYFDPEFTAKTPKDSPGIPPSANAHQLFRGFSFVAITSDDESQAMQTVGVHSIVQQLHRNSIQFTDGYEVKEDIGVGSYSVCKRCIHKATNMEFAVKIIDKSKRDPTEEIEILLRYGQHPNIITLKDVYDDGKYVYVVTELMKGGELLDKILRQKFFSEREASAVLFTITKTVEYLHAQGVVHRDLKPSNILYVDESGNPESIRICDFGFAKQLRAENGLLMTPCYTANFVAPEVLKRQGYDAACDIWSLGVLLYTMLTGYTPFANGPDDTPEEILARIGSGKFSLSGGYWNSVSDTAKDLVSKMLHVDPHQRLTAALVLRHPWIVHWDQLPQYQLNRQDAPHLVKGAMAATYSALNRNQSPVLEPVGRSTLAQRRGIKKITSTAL
Sequence of UniProt Q91XF0 (Q91XF0 whole entry): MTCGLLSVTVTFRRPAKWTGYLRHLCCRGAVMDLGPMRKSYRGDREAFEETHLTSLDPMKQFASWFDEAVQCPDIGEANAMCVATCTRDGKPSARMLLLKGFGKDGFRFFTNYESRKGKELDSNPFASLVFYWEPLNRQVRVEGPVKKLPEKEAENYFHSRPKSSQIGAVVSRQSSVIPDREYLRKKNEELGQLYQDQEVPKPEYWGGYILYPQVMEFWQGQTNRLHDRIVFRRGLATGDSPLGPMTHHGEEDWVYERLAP
Sequence of UniProt Q91W52 (Q91W52 whole entry): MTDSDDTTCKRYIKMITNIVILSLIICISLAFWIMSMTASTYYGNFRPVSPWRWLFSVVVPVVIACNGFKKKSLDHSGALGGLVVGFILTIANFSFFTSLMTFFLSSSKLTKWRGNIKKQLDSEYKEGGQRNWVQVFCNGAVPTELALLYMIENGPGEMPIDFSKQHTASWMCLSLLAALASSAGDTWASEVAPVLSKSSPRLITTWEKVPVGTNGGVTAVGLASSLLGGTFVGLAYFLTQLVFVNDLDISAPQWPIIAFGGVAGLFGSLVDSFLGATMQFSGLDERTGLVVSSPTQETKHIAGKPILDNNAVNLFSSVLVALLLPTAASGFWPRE
Sequence of UniProt A2A8Z1 (A2A8Z1 whole entry): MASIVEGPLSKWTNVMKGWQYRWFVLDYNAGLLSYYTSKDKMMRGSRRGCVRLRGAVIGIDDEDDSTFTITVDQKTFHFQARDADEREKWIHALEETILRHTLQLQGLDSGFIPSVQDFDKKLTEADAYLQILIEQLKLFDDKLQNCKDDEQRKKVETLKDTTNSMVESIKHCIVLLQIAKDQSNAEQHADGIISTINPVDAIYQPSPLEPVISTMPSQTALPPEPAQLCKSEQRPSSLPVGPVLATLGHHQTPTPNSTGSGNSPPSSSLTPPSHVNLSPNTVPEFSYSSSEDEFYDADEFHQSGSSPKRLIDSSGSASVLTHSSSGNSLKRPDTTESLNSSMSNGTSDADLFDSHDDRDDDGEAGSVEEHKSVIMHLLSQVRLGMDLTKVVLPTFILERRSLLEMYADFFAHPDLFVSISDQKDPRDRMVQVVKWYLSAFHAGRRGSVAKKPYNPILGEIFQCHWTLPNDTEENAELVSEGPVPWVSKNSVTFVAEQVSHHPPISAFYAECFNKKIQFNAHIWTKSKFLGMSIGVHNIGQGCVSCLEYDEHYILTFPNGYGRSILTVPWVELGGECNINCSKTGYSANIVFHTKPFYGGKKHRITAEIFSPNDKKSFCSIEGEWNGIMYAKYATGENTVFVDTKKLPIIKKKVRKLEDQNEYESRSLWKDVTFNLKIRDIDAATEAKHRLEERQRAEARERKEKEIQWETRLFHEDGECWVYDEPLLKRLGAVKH
Sequence of UniProt Q9DCN1 (Q9DCN1 whole entry): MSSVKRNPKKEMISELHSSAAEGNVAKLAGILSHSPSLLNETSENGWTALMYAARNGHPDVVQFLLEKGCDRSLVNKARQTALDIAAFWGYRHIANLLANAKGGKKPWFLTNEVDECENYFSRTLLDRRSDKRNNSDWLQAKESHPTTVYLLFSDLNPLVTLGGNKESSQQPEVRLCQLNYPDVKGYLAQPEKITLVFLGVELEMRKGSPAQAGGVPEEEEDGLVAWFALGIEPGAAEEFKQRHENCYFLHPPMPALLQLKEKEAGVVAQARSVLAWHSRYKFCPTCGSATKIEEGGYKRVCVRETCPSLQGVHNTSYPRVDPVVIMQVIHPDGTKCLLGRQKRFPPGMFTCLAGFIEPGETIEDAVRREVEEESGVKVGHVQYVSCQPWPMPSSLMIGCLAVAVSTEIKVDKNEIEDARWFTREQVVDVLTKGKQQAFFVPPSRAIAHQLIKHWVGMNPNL
Sequence of UniProt P97864 (P97864 whole entry): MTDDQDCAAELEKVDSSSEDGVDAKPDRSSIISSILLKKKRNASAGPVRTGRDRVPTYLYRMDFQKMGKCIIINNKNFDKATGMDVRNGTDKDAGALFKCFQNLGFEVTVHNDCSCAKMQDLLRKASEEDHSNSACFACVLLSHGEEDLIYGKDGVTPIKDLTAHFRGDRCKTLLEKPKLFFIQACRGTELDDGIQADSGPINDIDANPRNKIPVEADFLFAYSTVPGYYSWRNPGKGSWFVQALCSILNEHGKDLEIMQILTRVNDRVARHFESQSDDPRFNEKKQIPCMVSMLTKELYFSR
Sequence of UniProt Q6ZQ89 (Q6ZQ89 whole entry): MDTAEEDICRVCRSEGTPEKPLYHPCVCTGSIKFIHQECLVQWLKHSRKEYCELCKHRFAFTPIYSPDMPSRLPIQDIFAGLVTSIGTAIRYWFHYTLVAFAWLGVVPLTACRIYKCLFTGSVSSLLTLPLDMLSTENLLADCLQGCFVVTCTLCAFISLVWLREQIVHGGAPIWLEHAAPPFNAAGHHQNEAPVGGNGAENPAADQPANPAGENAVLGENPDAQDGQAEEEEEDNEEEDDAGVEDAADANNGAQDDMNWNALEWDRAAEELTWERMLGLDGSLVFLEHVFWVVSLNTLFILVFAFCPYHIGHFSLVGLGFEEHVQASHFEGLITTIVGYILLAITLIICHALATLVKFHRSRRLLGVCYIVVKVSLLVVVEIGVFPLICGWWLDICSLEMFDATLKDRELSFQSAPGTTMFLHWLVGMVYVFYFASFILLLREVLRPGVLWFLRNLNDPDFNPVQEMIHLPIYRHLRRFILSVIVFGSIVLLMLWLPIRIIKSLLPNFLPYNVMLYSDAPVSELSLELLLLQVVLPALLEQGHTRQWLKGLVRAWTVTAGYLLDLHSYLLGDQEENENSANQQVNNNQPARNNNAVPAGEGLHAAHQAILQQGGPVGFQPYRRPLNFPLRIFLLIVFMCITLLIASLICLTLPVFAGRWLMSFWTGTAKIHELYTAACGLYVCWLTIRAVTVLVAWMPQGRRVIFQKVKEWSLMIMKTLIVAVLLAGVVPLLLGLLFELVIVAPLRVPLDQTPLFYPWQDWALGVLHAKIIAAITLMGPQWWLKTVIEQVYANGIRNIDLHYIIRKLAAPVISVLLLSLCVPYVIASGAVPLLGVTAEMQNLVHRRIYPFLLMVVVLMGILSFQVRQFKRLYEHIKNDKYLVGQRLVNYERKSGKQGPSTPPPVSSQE

Target	log2 fold change
UniProt A2A8Z1 (peptide sequence: VVLPTFILERR, peptide start residue: 391)	0.538
UniProt Q6ZQ89 (peptide sequence: FIHQECLVQWLK, peptide start residue: 34)	0.572
UniProt O35488 (peptide sequence: YELIKYDVEKDEPVR, peptide start residue: 394)	0.821
UniProt Q61831 (peptide sequence: DLKPSNIVVK, peptide start residue: 151)	-1.06
UniProt Q8C878 (peptide sequence: LPEHCIEYVR, peptide start residue: 245)	0.505
UniProt Q91XF0 (peptide sequence: SSQIGAVVSR, peptide start residue: 164)	1.44
UniProt Q9QXD1 (peptide sequence: LFEWAQK, peptide start residue: 649)	-0.551
UniProt Q9DCN1 (peptide sequence: AIAHQLIK, peptide start residue: 446)	-0.997
UniProt P18654 (peptide sequence: GAMAATYSALNR, peptide start residue: 701)	0.612
UniProt P24456 (peptide sequence: RVQQEIDAVIGQVR, peptide start residue: 333)	-0.553
UniProt Q9DB30 (peptide sequence: IMEVSAER, peptide start residue: 54)	-3.03
UniProt Q3UTQ8 (peptide sequence: DIKPENLLISHNDVLK, peptide start residue: 135)	-1.56
UniProt Q9Z2W1 (peptide sequence: GSFGEVYK, peptide start residue: 29)	-2.09
UniProt Q91W52 (peptide sequence: LITTWEK, peptide start residue: 203)	0.417
UniProt Q9JI11 (peptide sequence: ATATQLLQHPFVK, peptide start residue: 270)	-3.07
UniProt Q8BRK8 (peptide sequence: DLKPENVLLDAQMNAK, peptide start residue: 139)	-3.83
UniProt Q80ZW0 (peptide sequence: YSLLAEIGR, peptide start residue: 207)	-0.855
UniProt P37172 (peptide sequence: GSWQGENVAVK, peptide start residue: 225)	-2.41
UniProt Q9DBG5 (peptide sequence: VGQMVISGVDR, peptide start residue: 185)	0.534
UniProt P97864 (peptide sequence: LFFIQACR, peptide start residue: 180)	-0.485
UniProt O88643 (peptide sequence: LTDFGFCAQITPEQSKR, peptide start residue: 384)	-2.39
UniProt P41216 (peptide sequence: WLLDFASK, peptide start residue: 389)	0.328
UniProt Q99LB7 (peptide sequence: AYGIESHVLSPAETK, peptide start residue: 175)	-0.446
UniProt Q9QZS5 (peptide sequence: TVAACDLLQGLLHKDQR, peptide start residue: 258)	-2.7
UniProt Q925I1 (peptide sequence: LGKPSLVR, peptide start residue: 278)	0.434
UniProt P70697 (peptide sequence: FALPYIR, peptide start residue: 232)	0.384
